Article PMC4552634, “A New Set of Chemical Starting Points with Plasmodium falciparum Transmission-Blocking Potential for Antimalarial Drug Discovery” (PLoS ONE, 2015)
The whole screen tested about 13,000 compounds, of which about 3,200 (25%) showed an effect of 50% or more. The list shows a part of the results.

Test system: P. falciparum stage V gametocytes
Parameters: BacTiter-Glo ATP luminescence viability of purified stage V gametocytes in 384-well plates, per cent inhibition versus DMSO
Settings: 48 h, 5 µM; inhibitor

| SMILES | % Inhibition |
| --- | --- |
| CN1CCN(CCCN(Cc2cccc(-c3ccc(CNCCc4ccccc4)cc3)c2)C(=O)c2cccs2)CC1 [TCMDC-140568] | 106.4% |
| CCN(CC)CCCC(C)Nc1ccnc2cc(C#N)ccc12 (stereo not drawn) [TCMDC-138027] | -9.256% |
| CN(Cc1ccccc1)C1CCCN(c2cc(NC(=O)c3ccc(F)cc3)ccn2)C1 (stereo not drawn) [TCMDC-135021] | -22.03% |
| COc1ccc(-c2cccc(NC(=O)c3cccc(C#N)c3)c2)cc1CN1CCN(C)CC1 [TCMDC-132624] | 71.95% |
| CNC(=O)c1cnc(Nc2ccc(N3CCOCC3)cc2)nc1Nc1cccc(OC)c1 [TCMDC-141386] | -63.88% |
| COc1c(C2CCN(CCCCNC(=O)c3ccc(-c4ccc(C#N)cc4)cc3)CC2)cc(Cl)c2c1CCCC2 [TCMDC-135288] | -31.75% |
| Cc1ccc(Nc2nc(NN=Cc3ccc(-c4ccc([N+](=O)[O-])cc4)o3)nc(N3CCOCC3)n2)cc1Cl [TCMDC-123853] | 16.13% |
| CCCCCCNC(=O)C1Cc2c([nH]c3ccc(C)cc23)C2(CCN(CCc3ccccc3)CC2)N1 (centres unmarked) [TCMDC-141092] | -44.59% |
| CCc1nc(N)nc(N)c1CCCOc1ccccc1Cl [TCMDC-137928] | -12.09% |
| COc1cc(NC(=O)c2ccc(-c3ccc(C(C)=O)cc3)s2)ccc1OCCN1CCCC1 [TCMDC-138864] | -4.371% |
| O=C(Nc1cccc(OC2CCN(Cc3ccc(F)cc3)CC2)c1)c1ccc(C(F)(F)F)cc1 [TCMDC-133734] | -18.45% |
| Cc1cc(NC(=O)[C@@H](Nc2ccc(C#N)c3ccccc23)C2CCCCC2)ccc1F [TCMDC-136635] | -42.79% |
| CCCNc1ccc(-c2cc(C(N)=O)c3[nH]cc(C4CCN(S(=O)(=O)CC)CC4)c3c2)cn1 [TCMDC-136721] | 8.74% |
| O=C(NC12CC3CC(CC(C3)C1)C2)C(=O)c1c[nH]c2ccccc12 [TCMDC-123481] | -3.925% |
| OCC1CCN(Cc2ccc(-c3cccc(-c4nc5ccccc5[nH]4)c3)cc2)CC1 [TCMDC-132552] | 86.93% |
| CC(Oc1cccc(Cl)c1)C(=O)N1CCc2ccccc21 (stereo not drawn) [TCMDC-123685] | -22.19% |
| Cc1ccc(Nc2nccc(NCC(O)c3cccc(F)c3)n2)cc1 (centres unmarked) [TCMDC-136572] | -5.913% |
| Cc1oc(-c2ccccc2)nc1CCOc1ccc(C[C@H](Nc2ccccc2C(=O)c2ccccc2)C(=O)NCc2ccccn2)cc1 [TCMDC-138315] | -1.633% |
| Cc1nn(-c2ccc(Cl)cc2)c2[nH]c(CN3CCN(c4cccc(Cl)c4)CC3)cc(=O)c12 [TCMDC-124869] | 23.11% |
| Cc1nnsc1C(=O)Nc1cccc(-c2ccc(-c3nc4cc(F)ccc4[nH]3)s2)c1 [TCMDC-137089] | 59.58% |
| CS(=O)(=O)Cc1ccc(Nc2nccc(N3CCCc4cc(NC(=O)Nc5cccc(C(F)(F)F)c5)ccc43)n2)cc1 [TCMDC-134309] | 69.84% |
| CO/C(=C\C=C\c1cc2cc(Cl)c(Cl)cc2[nH]1)C(=O)NCCCN1CCCC[C@H]1C [TCMDC-139058] | 98.53% |
| COc1cc(Cc2cnc(N)nc2N)cc(OC)c1OCCCCCN1C(=O)c2ccccc2C1=O [TCMDC-138036] | 16.13% |
| Cc1ccc(C)c(NC(=O)NCCNc2ccnc(Nc3ccc(F)cc3)n2)c1 [TCMDC-133638] | 7.929% |
| Cc1cccc2[nH]c(-c3ccc(-c4cccc(CNCc5ccccc5)c4)cc3)nc12 [TCMDC-132707] | -22.49% |
| CC(=O)Nc1ccc(C(=O)N2CCN(c3ccnc4cc(Cl)ccc34)CC2)cc1 [TCMDC-133574] | -9.196% |
| CCOC(=O)c1ccc(NC(=O)Nc2ccc(-c3ccc(-c4nc5ccccc5[nH]4)cc3)cc2)cc1 [TCMDC-133265] | -0.3523% |

| SMILES | % Inhibition |
| --- | --- |
| COc1cc(Cc2cnc3nc(N)nc(N)c3c2C)cc(OC)c1OC [TCMDC-138058] | -6.965% |
| CC(CCc1ccc(OCc2ccccc2)cc1)NCC(O)c1ccccc1 (centres unmarked) [TCMDC-131472] | 8.257% |
| CCOC(=O)CCCc1cc(NC2CCN(C)CC2)nc(Nc2ccc(C)cc2)n1 [TCMDC-134016] | -52.81% |
| Cc1[nH]c(C)c(C(F)(F)F)c(=O)c1-c1ccc(Oc2ccc(OC(F)(F)F)cc2)cc1 [TCMDC-135444] | 33.82% |
| COc1cccc(OC2CCN(C(=O)c3cc(C(C)(C)C)nn3Cc3ccccc3)CC2)c1 [TCMDC-134143] | -6.866% |
| COc1ccc2c(c1)Sc1ccccc1C(N1CCN(CCO)CC1)C2 (stereo not drawn) [TCMDC-139028] | -3.41% |
| CN(C)CCN1CCN(Cc2cccc(-c3csc(-c4nc5ccccc5[nH]4)c3)c2)CC1 [TCMDC-133793] | 29.26% |
| COc1ccc2nc3cc(Cl)ccc3c(NCCc3ccccc3)c2c1.Cl [TCMDC-137665] | -3.627% |
| O=C(N[C@H]1CCN(Cc2ccc(OCCCN3CCCCC3)cc2)C1)c1ccc(Oc2ccccc2)cc1 [TCMDC-141773] | 88.22% |
| CCn1c(Sc2ccc(C#N)c([N+](=O)[O-])c2)nnc1-c1ccc(OC)cc1 [TCMDC-135602] | 29.96% |
| CCCN(Cc1ccc(OCC)cc1)Cc1cc(=O)c2cc(Cl)ccc2[nH]1 [TCMDC-124740] | 40.3% |
| O=C(Nc1ccc(C(=O)N2CCN(CCN3CCN(c4cccc(C(F)(F)F)c4)CC3)CC2)cc1)c1cc(Cl)cc(Cl)c1 [TCMDC-138146] | -60.88% |
| CNc1ccc(CNCc2cccc(-c3ccc(-c4nc5c(C)cccc5[nH]4)cc3)c2)cc1 [TCMDC-132979] | -24.36% |
| O=C(Nc1ccc(OC2CCN(Cc3ccc(F)cc3)CC2)c(Cl)c1)c1ccc(F)cc1 [TCMDC-133752] | 7.555% |
| COc1c(C2CCN(CCCCNC(=O)c3ccc(NC(=O)c4ccc(C#N)cc4)cc3)CC2)ccc2c1CCCC2 [TCMDC-138664] | 116.8% |
| CC(C)CCn1c(Sc2ccc(C#N)c([N+](=O)[O-])c2)nnc1-c1ccc(Cl)cc1 [TCMDC-135596] | 54.47% |
| O=C(/C=C/c1ccc(Cl)c(Cl)c1)NCCCCCN1CCC(C(=O)Nc2ccc(Cl)cc2)CC1 [TCMDC-136116] | -21.25% |
| CC(C)(CC1CCCCC1)NC(=O)[C@H](CC1CCCCC1)Nc1ccc(C#N)c2ccccc12 [TCMDC-136632] | -68.15% |
| C=CCc1cc(Cc2cnc(N)nc2N)cc(CCC)c1O [TCMDC-138048] | -56.02% |
| CCCCN(CCCC)CCCN(CCCN(CCCC)CCCC)c1cc(C)nc(Nc2ccc(Br)cc2)n1 [TCMDC-138004] | 92.54% |
| CC(C)(C)c1cc(NC(=O)c2ccc(Cl)c([N+](=O)[O-])c2)cc(C(C)(C)C)c1 [TCMDC-125604] | 2.881% |
| CN1CCN(CCCN(Cc2ccc(-c3ccc(CNCCc4ccccc4)cc3)cc2)C(=O)c2cccs2)CC1 [TCMDC-140752] | 86.87% |
| FC(F)(F)c1ccc2nccc(NCc3ccccc3)c2c1 [TCMDC-138259] | -8.95% |
| O=C(NCc1cccc(F)c1)Nc1cccc(-c2cccc(-c3nc4ccccc4[nH]3)c2)c1 [TCMDC-133290] | 0.3342% |
| COc1ccc(C=Cc2ccc(-c3c(C)[nH]c(C)c(Cl)c3=O)cc2)cc1OC [TCMDC-135788] | 33.6% |
| CC(C)CC(=O)NC1CCN(Cc2c(-c3cccs3)nc3ccccc3c2C(=O)N[C@@H](C)C2CCCCC2)CC1 [TCMDC-141791] | -23.57% |
